# Experimental data published in PubChem BioAssay AID623868 (Vanderbilt High Throughput Screening Facility, 2012).
# Out of some 2,100 compounds screened, about 760 (36%) were called active. The list is a sample of the results. Values without a mark were called inactive.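 Rule for the calls: active = thallium-flux fluorescence traces judged by eye to show enhanced or reduced glutamate response, manual score 1 or -1, so both directions (some results past the limit were not filed as active); inactive = the rest, including fluorescent or raised-baseline compounds.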
# Assay: thallium influx changes without GIRK channels – cell-based, HEK-293 rmGlu8, no GIRK, thallium flux, counter-screen for GIRK activator project, confirmation (AID 623868);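 note: extra codes mark interference with 3 for fluorescent and 4 for baseline rise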
# Conditions: thallium flux fluorescence, at 10 µM, actives lie on both sides, codes: 1 enhancer, -1 blocker, 0 none, thallium stimulus containing EC20 glutamate
row,SMILES,manual score
1,CC(C)Oc1cccc(C(=O)NC(=S)Nc2ccccc2)c1,1 (active)
2,O=C(N/N=C/c1ccc([N+](=O)[O-])s1)c1cccc(Br)c1,0.5
3,COC(=O)[C@H]1CCCN1C(=O)Nc1cccc(Oc2c(F)c(F)c(F)c(F)c2F)c1,0
4,Cc1sc2nc(CN3CCCC3)nc(N3CCN(S(=O)(=O)c4cccs4)CC3)c2c1C,0
5,O=C(/C=C/c1ccccc1)NC(NC(=S)Nc1cccc(O)c1)C(Cl)(Cl)Cl (stereo not given),3
6,Cc1cccc(NC(=O)CN(c2ccc(C(C)C)cc2)S(=O)(=O)c2c(C)nn(C)c2C)n1,0
7,CCC(=O)Oc1oc(-c2ccccc2)nc1C=Nc1ccccc1OC,-1 (active)
8,CCCCOc1ccc(C(=O)NNC(=S)NC(=O)CC)cc1,1 (active)
9,COc1ccc2cc(C(=O)Nc3ccccc3)sc(=O)c2c1OC,0
10,CN(C)CCNc1ncnc2c1cnn2-c1ccc(Cl)cc1,0
11,CCCOC(=O)c1ccc(-c2c(C)noc2-c2ccc(OC)cc2O)o1,-1 (active)
12,CCc1nnc(NC(=O)CSc2nnc(-c3c[nH]c4ccccc34)n2CC)s1,0
13,Cc1oncc1C(=S)Nc1ccccc1,0
14,O=C(NC(=S)NC1CCCCCC1)c1cncc(Br)c1,1 (active)
15,CC(C)c1nc(=S)c2ccccc2[nH]1,1 (active)
16,CCCCN(CCCC)S(=O)(=O)c1ccc(NC(=O)c2ccc([N+](=O)[O-])cc2Cl)cc1,0
17,C=CCN(CC=C)C(=S)NC(=O)c1ccc(OC)c(Br)c1,1 (active)
18,CCOc1ccc(-c2nc(-c3ccc(OC)c(OC)c3)no2)cc1OCC,0
19,COc1ccc(OC)c(S(=O)(=O)N(C)CC(=O)N2CCN(c3ccccc3F)CC2)c1,0
20,Cc1cc(O)c(C(C[N+](=O)[O-])c2ccc(Cl)cc2Cl)c(=O)o1 (stereo not given),0
21,CCN(CC)CCCNC(=O)c1cc(-c2ccc(Cl)c(Cl)c2)on1,0
22,O=c1c2cc(Cl)ccc2[nH]c(=S)n1Cc1ccco1,1 (active)
23,CC1Oc2ccccc2C=C1/C=N/NC(=O)c1ccccc1 (stereo not given),0
24,O=C(NC(=S)Nc1ccccc1Cl)c1csnn1,1 (active)
25,O=C(NC(=S)N1CCc2ccccc21)c1ccccc1Br,1 (active)
26,O=C(Cn1c(=O)[nH]c2ccsc2c1=O)NC1CCCCCC1,0
27,CCOC(=O)c1c2n(c3c(NCc4ccccc4)ncnc13)CCCC2,-1 (active)

row,SMILES,manual score
1,CCOC(=O)Cn1c(=N)n(CCOc2cccc(C)c2)c2ccccc21,0
2,Cc1cc(C(F)(F)F)c2c(=O)[nH]c(=O)n(Cc3ccccc3)c2n1,0
3,Cc1ccc(C)c(-n2nnnc2SCC(=O)Nc2cccc(-c3nnc4n3CCCCC4)c2)c1,3
4,COC(=O)c1ccccc1NC(=S)NC(NC(=O)c1ccco1)C(Cl)(Cl)Cl (stereo not given),1 (active)
5,Cc1ccc(OCC(=O)NNC(=O)C(=O)NC(C)(C)C)cc1,1 (active)
6,COc1ccc(CNc2nc(-c3cccnc3)nn2C(=O)c2ccco2)cc1,-1 (active)
7,c1ccc(-c2nnc3n2NC(c2ccc4c(c2)OCO4)S3)cc1 (stereo not given),1 (active)
8,CCOC(=O)N1CCN(c2ccc3nnnn3n2)CC1,0
9,COc1ccc(OCC(=O)NC(=S)Nc2ccc(N3CCOCC3)c(Cl)c2)cc1,0
10,CN1C(=O)NC(c2ccccc2)C2=C1CN(Cc1ccccc1)C2=O (stereo not given),0
11,CCCCCCn1cnc2c(c1=O)c1nc3ccccc3nc1n2/N=C/c1ccco1,0
12,CCC(C)c1ccc(NC(=S)Nc2ccc(OC)c(OC)c2)cc1 (stereo not given),0
13,COc1ccc(CCNC(=O)CSc2nnc(-c3ccc(F)cc3)c3ccccc23)cc1OC,-1 (active)
14,CCOc1ccccc1NC(=O)CSc1nnc(-c2ccco2)n1Cc1ccco1,-1 (active)
15,CCCCn1c(SCC(=O)Nc2ccc(OC)cc2)nc2ccc(N3CCOCC3)cc2c1=O,0
16,Fc1cccc2sc(Nc3nc4ccccc4s3)nc12,0
17,Cn1sc(NC(=O)c2cccc(Cl)c2)nc1=O,-1 (active)
18,O=C(NN=c1c(=O)c2ccccc2c1=O)c1ccccc1,1 (active)
19,O=C(NC(=S)Nc1nc2ccccc2s1)c1ccco1,1 (active)
20,c1cn(CC2(Cn3ccnc3)COC2)cn1,0
21,COc1cccc2sc(Nc3nc(-c4ccccn4)cs3)nc12,1 (active)
22,COc1ccccc1NC(=O)c1ccc(S(=O)(=O)N2CCCC2)cc1,0
23,Cc1ccc(NC(=S)c2nc3ccccc3[nH]2)cc1,1 (active)
24,O=C(Nc1nc(-c2ccccc2)c(-c2ccccc2)o1)c1ccc(F)cc1,1 (active)
25,O=C(CCCc1nc(-c2ccc(Cl)cc2)no1)Nc1cccnc1,0
26,C=C(C)C1CC=C(C)/C(=N/NC(=S)Nc2ccccc2)C1 (stereo not given),0
27,c1cn(C23CC4CC(CC(C4)C2)C3)cn1,0.5

row,SMILES,manual score
1,COCCCN1C(=O)C(=O)/C(=C(/O)c2ccc(C)cc2)C1c1ccccc1 (stereo not given),-1 (active)
2,CCCCn1c(=O)nc2n(-c3ccccc3)c3ccccc3cc-2c1=O,0
3,O=C(CSc1ccc(-c2ccco2)nn1)c1ccccc1,0
4,CC(C)OCCCNC(=O)c1cccc(NC(=O)c2ccccc2)c1,0
5,O=C(Cn1nc(Cc2ccncc2)c2ccccc2c1=O)N1CCN(C(=O)c2ccco2)CC1,0
6,Cc1csc(NC(=O)C(Cc2ccccc2)n2cccc2)n1 (stereo not given),0
7,COc1cc(NC(=O)CCn2c(=O)[nH]c3ccsc3c2=O)cc(OC)c1,0
8,O=c1c2cccnc2[nH]c(=S)n1Cc1ccccc1,1 (active)
9,O=C(NC(=S)Nc1ccccc1)c1cc(-c2ccccc2)nc2ccccc12,0.5
10,CCOC(=O)c1c(NC(=O)CSc2nnc(Cc3csc(N)n3)n2C)sc(C)c1C,-1 (active)
11,COc1ccc(OC)c(-c2c3cc(O)c(=O)cc-3oc3cc(O)c(O)cc23)c1,0
12,CC(C)(C)NC(=O)C(=O)NNC(=O)COc1ccc(Br)cc1,1 (active)
13,Cc1cccc(OCc2nnc(SCC(=O)N3CCc4ccccc43)n2C)c1,0
14,C=C(C)C1CC=C(C)/C(=N/NC(=O)COc2cccc(C)c2)C1 (stereo not given),0
15,C=CCOc1ccc(/C(O)=C2/C(=O)C(=O)N(CCCN3CCOCC3)C2c2ccccc2)cc1 (stereo not given),0
16,CCOc1ccc(C(C)=O)cc1N1C(=O)C2C(C1=O)C1C=CC2C12CC2 (stereo not given),0
17,CCCCn1c(-c2csc3c2CCCC3)n[nH]c1=S,0
18,CC1CCCC(NC(=S)Nc2ccc(SC(F)F)cc2)C1C (stereo not given),0
19,O=C1NC(=O)/C(=C\c2ccccc2Oc2ccc(F)c(F)c2)S1,0
20,C/C(=N/NC(=O)c1cc(Cl)ccc1O)C12CC3CC(CC(C3)C1)C2,0
21,O=C1/C(=C/c2ccc(N3CCCC3)cc2)NC(=S)N1C1CC1,3
22,Cc1ccc(NC(=O)CSc2nccn2C)cc1S(=O)(=O)N1CCOCC1,0
23,Cc1occc1C(=O)Nc1cccc(C(F)(F)F)c1,0
24,Cc1ccc(/C=C/C(=O)c2ccccc(=O)c2O)cc1C,1 (active)
25,S=c1[nH]nc(-c2cc3ccccc3o2)n1Cc1ccccc1,1 (active)
26,O=C(Nc1ccc(-c2nc3ccccc3o2)cc1)c1cc(-n2cnnc2)ccc1Cl,0
27,COc1ccc(N/C(C)=C2/C(=O)C(=O)N(CCO)C2c2ccc(Br)cc2)cc1 (stereo not given),0

row,SMILES,manual score
1,O=C(NC(=S)N1CCN(c2c(Cl)cccc2[N+](=O)[O-])CC1)c1cccs1,1 (active)
2,COC(=O)COc1ccc(S(=O)(=O)Nc2ccccc2C(=O)OC)cc1,-0.5
3,Cc1ccc(C2CC2c2n[nH]c(=S)n2-c2ccc(Cl)cc2)cc1 (stereo not given),0
4,CC1CC(C)CN(Cc2nc(N)nc(Nc3ccc4ccccc4c3)n2)C1 (stereo not given),0
5,CC12CCC(C(=O)N3CCCc4ccccc43)(CC1=O)C2(C)C (stereo not given),0
6,Cc1ccc(C)c(Nc2c([N+](=O)[O-])cc(C(=O)N3CC(=O)Nc4ccccc43)cc2[N+](=O)[O-])c1,0
7,CC(C)CNC(=S)NNC(=O)c1csc2c1CCC(C)C2 (stereo not given),0
8,N#CCCn1nc(-c2ccc(Cl)cc2)cc1Nc1ccccc1NC(=O)C(F)(F)F,0
9,S=c1nc(C2CC2)[nH]c2ccccc12,1 (active)
10,CCN(CC)c1ccc(C(=O)NC(=S)N2CCN(Cc3ccc4c(c3)OCO4)CC2)cc1,1 (active)
11,CCN(CC)CCN(CC)Cc1ccccc1Br,0
12,COc1cc(CNc2ccc(N3CCCC3)cc2)ccc1OCc1ccccc1,0
13,O=C(NC(=S)Nc1ccccc1N1CCCC1)c1ccccc1[N+](=O)[O-],1 (active)
14,CC1CCCCC1NC(=S)Nc1ccc(SC(F)F)cc1 (stereo not given),0
15,O=c1c2ccccc2[nH]c(=S)n1CCN1CCN(Cc2ccccc2)CC1,1 (active)
16,CCCOc1ccc(NCC(=O)Nc2ccc(C)cc2C)cc1,0
17,CC(C)(C)C(=O)NC(=S)NNC(=O)c1sc2ccccc2c1Cl,1 (active)
18,CCOC(=O)c1ccccc1NC(=O)CSc1nnc(COc2ccccc2C)n1C,-1 (active)
19,CCN(C#N)c1nc(NC(C)C)nc(NC(C)C)n1,0
20,COc1ccc(-c2nn(-c3ccccc3)cc2/C=N/n2cnnc2)cc1OC,0
21,N#CC(c1cccc(Cl)c1)c1ccc2c(C(F)(F)F)cc(C(F)(F)F)nc2n1 (stereo not given),0
22,COc1cc(C)nc(N(Cc2ccccc2)S(=O)(=O)c2ccccc2)n1,0
23,Cc1ccccc1C(=O)Nc1nc(=S)ss1,1 (active)
24,CCc1c(C)c(C#N)c2nc3ccccc3n2c1NCc1ccco1,-1 (active)
